In PubChem BioAssay (NCATS):
For some of these results: Entries with a potency or affinity are not part of this list. Activity calls are given as the source filed them. For most assays here, calls follow the shape of the full dose curve.

Key:
[1] = Ebola virus entry assay, blue channel fluorescence
[2] = Ebola virus entry assay, green fluorescence channel
[3] = Ebola virus entry assay, ratio channel readout
[4] = Ebola virus entry assay, blue channel fluorescence; remark: listed apart in the source

Measured: outcome

Nc1ccn([C@@H]2O[C@H](CO)[C@@H](O)C2O)c(=O)n1 (stereo not given in full)
inactive: all assays above

OC[C@H]1O[C@@H](n2cnc3c2NC=NC[C@H]3O)C[C@@H]1O
inactive: all assays above

C[N+]1(C)[C@@H]2CC(OC(=O)C(O)(c3cccs3)c3cccs3)C[C@H]1[C@@H]1O[C@@H]12 (stereo not given in full)
inactive: all assays above

COCC1=C(C(=O)OC(C)OC(=O)OC(C)C)N2C(=O)[C@@H](NC(=O)/C(=N\OC)c3csc(N)n3)[C@H]2SC1 (stereo not given in full)
inactive: all assays above

Clc1ccc2c(c1)C(c1ccccc1)=NCc1nncn1-2
inactive: all assays above

CC(C)CN(C[C@@H](OP(=O)(O)O)[C@H](Cc1ccccc1)NC(=O)O[C@H]1CCOC1)S(=O)(=O)c1ccc(N)cc1
inactive: all assays above

C#CCC(Cc1cnc2nc(N)nc(N)c2n1)c1ccc(C(=O)N[C@@H](CCC(=O)O)C(=O)O)cc1 (stereo not given in full)
inactive: all assays above

C=CC1=C(C(=O)O)N2C(=O)[C@@H](NC(=O)/C(=N/OCC(=O)O)c3csc(N)n3)[C@H]2SC1 (stereo in doubt)
inactive: all assays above

CC(C)CN(C[C@@H](O)[C@H](Cc1ccccc1)NC(=O)O[C@@H]1CCOC1)S(=O)(=O)c1ccc(N)cc1
inactive: all assays above

CC(C)CN(C[C@@H](O)[C@H](Cc1ccccc1)NC(=O)O[C@H]1CO[C@H]2OCC[C@H]21)S(=O)(=O)c1ccc(N)cc1
inactive: all assays above

C[C@@H]1[C@H](O)[C@@H](C)/C=C/C=C\C=C\C=C\C=C\C=C\C=C\[C@H](O[C@@H]2O[C@H](C)[C@@H](O)[C@H](N)[C@@H]2O)C[C@@H]2O[C@](O)(C[C@@H](O)C[C@@H](O)[C@H](O)CC[C@@H](O)C[C@@H](O)CC(=O)O[C@H]1C)C[C@H](O)[C@H]2C(=O)O (stereo in doubt)
inactive: all assays above

CC(=O)NC[C@H]1CN(c2ccc(N3CCOCC3)c(F)c2)C(=O)O1
inactive: all assays above

COC(=O)C(c1ccccc1)C1CCCCN1 (stereo not given)
inactive: all assays above

Nc1nc(NC2CC2)c2ncn([C@@H]3C=C[C@@H](CO)C3)c2n1
inactive: all assays above

CO/N=C(\C(=O)N[C@@H]1C(=O)N2C(C(=O)O)=C(COC(C)=O)CS[C@H]12)c1csc(N)n1 (stereo in doubt)
inactive: all assays above

CCOC(=O)[C@H](CCc1ccccc1)N[C@H]1CCCN2CCC[C@@H](C(=O)O)N2C1=O
inactive: all assays above

Cc1nnc(C(C)C)n1C1C[C@H]2CC[C@@H](C1)N2CC[C@H](NC(=O)C1CCC(F)(F)CC1)c1ccccc1 (stereo not given in full)
inactive: all assays above

CCC(=O)OC(OP(=O)(CCCCc1ccccc1)CC(=O)N1C[C@H](C2CCCCC2)C[C@H]1C(=O)O)C(C)C (stereo not given in full)
inactive: all assays above

C=C1[C@H](CO)[C@@H](O)C[C@@H]1n1cnc2c(=O)[nH]c(N)nc21
inactive: all assays above

O=C(O)c1cc(N=Nc2ccc(O)c(C(=O)O)c2)ccc1O
inactive: all assays above

COc1cc(C)c(/C=C/C(C)=C/C=C/C(C)=C/C(=O)O)c(C)c1C
inactive: all assays above

CC(C)C[C@H](CN)CC(=O)O
inactive: all assays above

CCN(CC)C(=O)[C@]1(c2ccccc2)C[C@@H]1CN
inactive: all assays above

CCCCCCCCCCCCCCCC(=O)OCCC1CCN(CCCN2c3ccccc3Sc3ccc(S(=O)(=O)N(C)C)cc32)CC1
inactive: all assays above

CO[C@H]1C=CO[C@@]2(C)Oc3c(C)c(O)c4c(O)c(c5c(nc6cc(C)ccn65)c4c3C2=O)NC(=O)/C(C)=C\C=C[C@H](C)[C@H](O)[C@@H](C)[C@@H](O)[C@@H](C)[C@H](OC(C)=O)[C@@H]1C
inactive: all assays above
